# Reference: PubChem BioAssay
# Values joined by “and” are separate entries in the source; they are usually repeats but may differ in a detail not shown here. Equal entries are not always repeated. Active and inactive are the calls of the source. Cut-off read from the data, not from the text of the source, unless noted: active = inhibition above about 80%; inactive = the rest.
# Legend:
# [1] = sensitizers of A549 cells to miR-34 induction, primary screen, imaging, A549 dox-inducible miR-34, nuclei and caspase counts (AID 1347080;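 active = compounds whose cell count with miR-34 switched on is under 0.7 times the count with it off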); settings: A549 miR-34 inducible, Hoechst nuclei count, 48 h
# [2] = survival rescue of mitochondrial mutant cells in low glucose, primary screen, MELAS cybrids, Rieske KO mouse fibroblasts, CellTiter-Glo (AID 1508586;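 active = mean z-score across replicates of 1.96 or higher in either the MELAS or the Rieske mutant cell line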;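 note: z relative to plate mean and SD of compound and empty wells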)
# [3] = viability rescue of complex I mutant cybrids, primary screen, cell-based, galactose medium, ATP luminescence (AID 1645843;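 active = z-score of at least 1.8 in each of two replicates, scored against plate mean and spread of sample wells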;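 note: positive z means more ATP and so rescue of galactose-driven cybrid death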); settings: complex I mutant cybrid cells, 72 h, stronger effect = higher value
# [4] = LFS_MB_P medulloblastoma growth inhibition, cell-based, chromothripsis tumors, cisplatin or BGB combos (AID 1671449); settings: LFS_MB_P medulloblastoma cells;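 note: cells exposed for 96 hours; 0% = vehicle DMSO and 100% = killing by high DMSO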
# [5] = HDN33 neuroblastoma growth inhibition, cell-based, chromothripsis tumors, cisplatin or BGB combos (AID 1671450); settings: HDN33 neuroblastoma cells, stronger effect = higher value;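 note: cells exposed to compound for four days; 0% = vehicle DMSO and 100% = cell killing by high DMSO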
# [6] = ICB984 medulloblastoma cell growth inhibition, synergistic combos for chromothripsis tumors, cisplatin or BGB combos (AID 1671451; call rule not given here;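 note: cells exposed for 96 hours before readout; 0% = vehicle DMSO and 100% = killing by high DMSO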); settings: ICB984 medulloblastoma cells, drug combinations, stronger effect = higher value
# [7] = LFS_MB_1R medulloblastoma cell growth inhibition, synergistic combos for chromothripsis tumors, cisplatin or BGB combos (AID 1671452); settings: LFS_MB_1R medulloblastoma cells, stronger effect = higher value;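 note: cells exposed for 96 hours before readout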
# [8] = HTB85 osteosarcoma cell growth inhibition, synergistic combos for chromothripsis tumors, BGB or cisplatin IC20 combos (AID 1671453); settings: HTB85 osteosarcoma cells, drug combinations, stronger effect = higher value;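 note: cells exposed for 96 hours before readout; 0% = vehicle DMSO and 100% = high DMSO killing control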
# [9] = CRL2098 osteosarcoma cell growth inhibition, synergistic combos for chromothripsis tumors, BGB or cisplatin IC20 combos (AID 1671454); settings: CRL2098 osteosarcoma cells, drug combinations, stronger effect = higher value;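 note: cells exposed for 96 h before readout; 0% = vehicle DMSO and 100% = killing by high DMSO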
# [10] = HD-MB03 medulloblastoma cell growth inhibition, synergistic combos for chromothripsis tumors, BGB or cisplatin IC20 combos (AID 1671455; in the data active = inhibition above about 83%;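 note: 0% = vehicle DMSO and 100% = high DMSO as cytotoxic control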); settings: HD-MB03 medulloblastoma cells, stronger effect = higher value
# [11] = UWB1.289 ovarian carcinoma cell growth inhibition, synergistic combos for chromothripsis tumors, BGB or cisplatin combos (AID 1671456); settings: UWB1.289 ovarian carcinoma cells, stronger effect = higher value;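 note: cells exposed to compound for four days; 0% = vehicle DMSO and 100% = killing by high DMSO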
# [12] = LFS_MB_2R medulloblastoma cell growth inhibition, synergistic combos for chromothripsis tumors, cisplatin combos (AID 1671457); settings: LFS_MB_2R medulloblastoma cells, stronger effect = higher value;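 note: cells exposed to compound for four days before readout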
# [13] = MDA-MB-436 breast carcinoma cell growth inhibition, synergistic combos for chromothripsis tumors, BGB or cisplatin combos (AID 1671458; call rule not given here;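 note: cells exposed for 96 hours; 0% = vehicle DMSO and 100% = killing by high DMSO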); settings: MDA-MB-436 breast carcinoma growth inhibition, drug combinations, stronger effect = higher value
# [14] = UWB1.289_BRCA1 ovarian cancer growth, cell-based, BGB or cisplatin combinations (AID 1671459); settings: UWB1.289 BRCA1 ovarian carcinoma, drug combinations, stronger effect = higher value
# [15] = human astrocyte viability loss, single and combined drugs, cytotoxicity control for chromothriptic childhood tumor combination screen, cell-based, BGB or cisplatin IC20 combos (AID 1671460); settings: Human astrocytes, drug combinations, stronger effect = higher value;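 note: cells exposed to compounds for 96 hours before viability readout; 0% = vehicle and 100% = killing control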
# [16] = growth inhibition of BT084 medulloblastoma cells, cell-based, ICGC_MB145, cisplatin and BGB IC40 combos (AID 1671461); settings: drug combinations, stronger effect = higher value;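 note: cells exposed to drugs for 96 hours; 0% = vehicle DMSO and 100% = high DMSO full killing control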
# [17] = growth inhibition of RCMB18 medulloblastoma cells, cell-based, cisplatin and BGB IC40 combos (AID 1671462); settings: stronger effect = higher value;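 note: cells exposed to compound for four days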
# [18] = growth inhibition of CRL1545 osteosarcoma cells, cell-based, cisplatin and BGB IC20 combos (AID 1671464); settings: stronger effect = higher value;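 note: cells exposed to compound for 96 hours before readout; 0% = vehicle DMSO and 100% = high DMSO killing control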
# [19] = liver-stage malaria parasite growth inhibition, primary screen, cell-based, HepG2, luciferase luminescence, HepG2 viability (AID 624349; in the data active = parasite load remaining mostly below about 12%, no sharp cut-off; inactive = mostly above about 10%;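 note: 100% = mean of DMSO negative control wells on the same plate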); settings: P. berghei liver stage in HepG2, luciferase luminescence, concentration not given here; parasite load remaining: stronger effect = lower value; viability: measured here: HepG2 viability without parasites
# [20] = stronger effect = lower value, cell number ratio, induced over uninduced
# [21] = measured here: relative caspase fold change +Dox/-Dox
# [22] = measured here: total cells with miR-34 induction, stronger effect = lower value
# [23] = measured here: total cells without miR-34 induction
# [24] = MELAS cybrid survival, CellTiter-Glo 48 h, stronger effect = higher value
# [25] = Rieske KO mouse fibroblast survival, CellTiter-Glo 72 h
# [26] = measured here: combination with BGB IC40, at 0.05 µM
# [27] = measured here: with BGB IC20 combination, at 0.5 µM
# [28] = measured here: with cisplatin IC20 combination, at 0.5 µM
# [29] = measured here: combination with cisplatin, at 0.5 µM
# [30] = measured here: combination with cisplatin, at 5 µM
smiles,measurement,setting,value
Nc1ccn(C2CCC(CO)O2)c(=O)n1 (stereo not drawn),fold change,[1]; [20],0.958 (inactive) and 0.921 (inactive)
same,fold change,[1]; [21],1.84 and 0.793
same,cell count,[1]; [22],9800 and 8610
same,cell count,[1]; [23],10200 and 9350
same,z-score,[2]; [24],-0.101 (inactive)
same,z-score,[2]; [25],0.566
same,z-score,[3],0.445 (inactive)
same,inhibition,"[4]; at 0.5 µM, stronger effect = higher value",-21% (inactive)
same,inhibition,"[4]; measured here: combination with BGB IC20, at 0.005 µM",-12.9%
same,inhibition,"[4]; measured here: combination with BGB IC40, at 0.005 µM",8.5%
same,inhibition,[4]; [26],-10.6%
same,inhibition,"[4]; measured here: combination with cisplatin, at 0.5 µM, stronger effect = higher value",-35%
same,inhibition,"[4]; measured here: combination with cisplatin, at 5 µM, stronger effect = higher value",-13%
same,inhibition,"[5]; BGB combo, at 5 µM",-33.4%
same,inhibition,[5]; at 0.5 µM,-28.1% (inactive)
same,inhibition,"[5]; cisplatin combo, at 5 µM",-14%
same,inhibition,[5]; [27],-28.7%
same,inhibition,[5]; [28],-15.2%
same,inhibition,"[5]; single agent, at 5 µM",-52.9%
same,inhibition,"[6]; BGB IC20 combo, at 0.005 µM",-1.06%
same,inhibition,"[6]; BGB IC40 combo, at 0.005 µM",-15.6%
same,inhibition,"[6]; BGB IC40 combo, at 0.05 µM",-24.6%
same,inhibition,[6]; at 0.5 µM,-11.4% (inactive)
same,inhibition,"[6]; cisplatin combo, at 0.05 µM",-24.6%
same,inhibition,"[6]; cisplatin combo, at 0.5 µM",-24.3%
same,inhibition,"[6]; cisplatin combo, at 5 µM",15.2%
same,inhibition,"[6]; measured here: 5 uM single agent, at 5 µM",-2.52%
same,inhibition,[7]; at 0.5 µM,-18.2% (inactive)
same,inhibition,[7]; [26],-11.6%
same,inhibition,[7]; [29],-19.1%
same,inhibition,[7]; [30],-44%
same,inhibition,[8]; at 0.5 µM,-28.2% (inactive)
same,inhibition,"[8]; measured here: with BGB IC20, at 0.5 µM",-29.8%
same,inhibition,"[8]; measured here: with BGB IC20, at 5 µM",-10%
same,inhibition,"[8]; measured here: with cisplatin IC20, at 0.5 µM",-43.4%
same,inhibition,"[8]; measured here: with cisplatin IC20, at 5 µM",-30.1%
same,inhibition,"[8]; single agent, at 5 µM",-16.7%
same,inhibition,[9]; at 0.5 µM,-61.6% (inactive)
same,inhibition,"[9]; measured here: combination with BGB at IC20, at 0.5 µM",-74.6%
same,inhibition,"[9]; measured here: combination with cisplatin at IC20, at 0.5 µM",-68.6%
same,inhibition,[10]; at 0.5 µM,-9.09% (inactive)
same,inhibition,"[10]; measured here: combo with BGB at IC20, at 0.5 µM",-13.9%
same,inhibition,"[10]; measured here: combo with cisplatin at IC20, at 0.5 µM",-16.6%
same,inhibition,[11]; at 0.5 µM,7.61% (inactive)
same,inhibition,"[11]; measured here: inhibition with BGB combination, at 0.05 µM",-29.4%
same,inhibition,"[11]; measured here: inhibition with cisplatin combination, at 0.05 µM",-3.05%
same,inhibition,[12]; at 0.5 µM,-6.12% (inactive)
same,inhibition,[12]; [29],0.862%
same,inhibition,[12]; [30],2.6%
same,inhibition,[13]; at 0.5 µM,-21.2% (inactive)
same,inhibition,"[13]; measured here: BGB combination, at 0.5 µM",-29.5%
same,inhibition,"[13]; measured here: BGB combination, at 5 µM",-21.7%
same,inhibition,"[13]; measured here: cisplatin combination, at 0.5 µM",-25.6%
same,inhibition,"[13]; measured here: cisplatin combination, at 5 µM",-2.99%
same,inhibition,"[14]; BGB combination, concentration series, at 5 µM",-17.4%
same,inhibition,[14]; at 0.5 µM,-16.8% (inactive)
same,inhibition,"[14]; cisplatin combination, concentration series, at 5 µM",-7.33%
same,inhibition,[15]; at 0.5 µM,-3.66% (inactive)
same,inhibition,"[15]; measured here: combo with BGB IC20, at 0.5 µM",2.88%
same,inhibition,"[15]; measured here: combo with cisplatin IC20, at 0.5 µM",-17%
same,inhibition,[16]; at 0.5 µM,-0.679% (inactive)
same,inhibition,"[16]; cisplatin combination, at 0.5 µM",-0.865%
same,inhibition,"[16]; cisplatin combination, at 5 µM",-52%
same,inhibition,"[16]; measured here: BGB IC40 combination 0.05 uM, at 0.05 µM",24%
same,inhibition,"[16]; single agent, at 5 µM",-28.3%
same,inhibition,[17]; at 0.5 µM,-1.7% (inactive)
same,inhibition,"[17]; cisplatin combo, at 5 µM",11.7%
same,inhibition,"[17]; measured here: BGB IC40 combination, at 0.05 µM",-6.98%
same,inhibition,[17]; [29],-10.2%
same,inhibition,"[17]; single agent, at 5 µM",-30.2%
same,inhibition,[18]; at 0.5 µM,-50% (inactive)
same,inhibition,[18]; [27],-14.8%
same,inhibition,[18]; [28],-67.7%
same,inhibition,"[18]; single agent, at 0.05 µM",32.2%
same,inhibition,"[18]; single agent, at 5 µM",11.1%
N.N.O=C(O)CO.[Pt],parasite load remaining,[19],50.4% (inactive)
same,viability,[19],108%
same,fold change,[1]; [20],0.961 (inactive)
same,fold change,[1]; [21],1.22
same,cell count,[1]; [22],10100
same,cell count,[1]; [23],10500
same,z-score,[2]; [24],-0.923 (inactive)
same,z-score,[2]; [25],-1.2
same,z-score,[3],0.195 (inactive)
CCCCn1c(=O)c2c(ncn2CC(C)=O)n(CCCC)c1=O,parasite load remaining,[19],49% (inactive)
same,viability,[19],100%
same,fold change,[1]; [20],0.978 (inactive)
same,fold change,[1]; [21],1.23
same,cell count,[1]; [22],10200
same,cell count,[1]; [23],10400
same,z-score,[2]; [24],0.541 (inactive)
same,z-score,[2]; [25],0.0406
same,z-score,[3],0.875 (inactive)
